Screening data as filed in PubChem BioAssay.
An excerpt weighted towards active compounds, which were near 3.8% of everything screened.
HSF1 activator: increases HSF-1 driven luciferase reporter signal; actives 1.7% (n = 300,000); activation, % at 9 µM; NIH3T3-HGL HSF-1 luciferase reporter, MG132, 8 h; 100% = twice DMSO control signal;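 active = mean replicate activation of at least 50% with a set share of replicates each reaching 50%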;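 also: 0% = median of the neutral control wells and 100% = twice that signal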
HSF1 inhib: HSF1 inhibition; NIH3T3-HGL HSE-luciferase, MG132-induced, luminescence 8 h; hits give low values; activity change, negative = inhibition, % at 7.5 µM (by protocol); actives 0.77% (n = 300,000);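 active = more than half of replicate wells show activity change below -50%, luminescence cut by over half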;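 also: luciferase reports HSF-1 transcriptional activity via heat shock element; 0% = median of DMSO wells and -100% = zero luminescence signal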
MITF TRPM1 HTS: MITF TRPM1 promoter activation in melanoma cells; SK-MEL-5 TRPM1-promoter luciferase, 24 h; % of positive control, neutral wells = 0; activation, % at 12.5 µM; actives 0.75% (n = 300,000); AID 588334;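 active = mean activation of at least 80% with every replicate also reaching 80%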;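 also: 0% = neutral control wells and 100% = parthenolide positive control wells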
Wnt act: activators of Wnt/beta-catenin signaling | actives 1.2% (n = 300,000) | AID 743398 | activation, % at 9.35 µM | Wnt/beta-catenin reporter cell assay, activator, plate reader; in the data active = activation above about 30%, passing the limit was not always enough;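 also: 0% = neutral control wells and 100% = positive control wells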
esBAF inh: SWI/SNF esBAF complex inhibition; mouse ES cells, Bmi1-luciferase knock-in reporter, 24 h; 100% = twice the neutral-well signal; reporter increase, % at 12.5 µM; actives 2% (n = 350,000); AID 602393; in the data active = activation above about 40%;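 also: 0% = median of the plate's neutral control wells and 100% = double that signal; a rise in the Bmi1 reporter signal indicates esBAF inhibition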
* = called active by the depositor; / = no result given.

SMILES | HSF1 activator | HSF1 inhib | MITF TRPM1 HTS | Wnt act | esBAF inh
O=C(Cn1cc(C(=O)c2ccccc2F)c2ccccc21)NCc1ccco1 | 17.7 | 2.5 | -10.9 | / | 8.0
CC1CN=C(Nc2ccc(N(C)C)cc2)S1 (configuration not stated) | 33.1 | -2.4 | 21.3 | 5.5 | 15.1
COC(=O)[C@@H]1[C@@H](CO)[C@@H]2Cn3c(cccc3=O)[C@H]1N2C(=O)C1CCC1 | / | / | / | / | -1.6
COC(=O)[C@@H]1[C@@H](CO)[C@@H]2Cn3c(ccc(-c4ccc(OC)cc4)c3=O)[C@H]1N2C(=O)c1ccccc1F | / | / | / | / | 1.1
O=c1[nH]c(=S)[nH]c(O)c1N=Nc1ccc2c(c1)OCCO2 | 72.8* | 45.9 | 3.8 | -6.3 | 7.1
O=C1NC(=O)N(Cc2ccccc2)C(=O)/C1=C\c1ccco1 | -4.3 | -5.4 | -32.8 | 22.8 | /
COC(=O)C1=C(C(=O)OC)C2OC1c1cc3ccccc3cc12 | 58.9* | 58.9* | -112.0 | -5.5 | /
O=C(Cc1ccccn1)N1CCCCN2[C@H](CO)[C@@H](c3ccc(Br)cc3)[C@@H]2C1 | / | / | / | / | -4.1
O=C1NC(=S)NC(=O)C1=Cc1ccc(OCc2ccccc2)cc1 | / | / | 50.0 | 6.5 | 44.4*
O=[N+]([O-])c1ccccc1CNCCc1c[nH]c2ccccc12 | 0.7 | 3.2 | -12.7 | 0.6 | -1.6
COc1ccc(OC)c(N2C(=O)NC(=O)/C(=C\c3ccc([N+](=O)[O-])s3)C2=O)c1 | -70.0 | -62.8* | -3.0 | -0.6 | -1.6
O=C(CN1CC(c2ccccc2)CC1=O)NCc1ccc(F)cc1 (configuration not stated) | -73.8 | -66.3* | 6.6 | 0.0 | 3.2
C=CCn1c(O)c(C(CC)=Nc2ccc3c(c2)CCC3)c(=O)[nH]c1=O | 74.0* | 30.2 | / | -0.7 | /
CC=Cc1ccc2n(c1=O)C[C@H]1[C@H](CO)[C@@H](C(=O)O)[C@@H]2N1S(=O)(=O)c1ccccc1C (mixture of isomers) | / | / | / | / | -0.6
CCCNC(=O)N1[C@@H]2Cn3c(ccc(-c4ccccc4OC)c3=O)[C@H]1[C@@H](C(=O)O)[C@@H]2CO | / | / | / | / | -0.1
OC1/C(=C/c2ccccc2C(F)(F)F)N2CCC1CC2 (configuration not stated) | -81.8 | -77.9* | -3.6 | 0.7 | /
COc1ccc(N=Nc2c(O)[nH]c(=S)[nH]c2=O)cc1 | 9.1 | -12.6 | 3.7 | 24.8 | /
Oc1cc(O)cc(/C=C/c2ccc(O)cc2O)c1 | / | / | 94.3* | / | -6.6
O=C(O)[C@@H]1[C@@H](CO)[C@@H]2Cn3c(ccc(-c4cccnc4)c3=O)[C@H]1N2C(=O)Nc1cc(F)ccc1F | / | / | / | / | -3.6
CN1C(=O)C(=Cc2ccc(N3CCOCC3)o2)C(=O)N(C)C1=O | -12.1 | -4.0 | 7.7 | -0.4 | /
COC(=O)[C@@H]1[C@@H](CO)[C@@H]2Cn3c(ccc(-c4ccccc4)c3=O)[C@H]1N2C(=O)c1ccccc1F | / | / | / | / | -4.5
Cc1ccc(Cn2cc(C=O)c(-c3ccc(F)cc3)n2)cc1 | 57.5* | 21.3 | 13.7 | 3.3 | 33.2
COc1ccc2c(CN3CC=C(c4ccccc4)CC3)cc(=O)oc2c1 | 4.4 | -3.6 | 7.0 | -0.3 | /
C[C@H]1C[C@@H](C)C(=O)[C@@H]([C@H](O)CC2CC(=O)NC(=O)C2)C1 | -73.0 | -69.3* | / | -3.3 | -68.0
COC(=O)[C@H]1[C@H](CO)[C@H]2Cn3c(ccc(-c4cccc(F)c4)c3=O)[C@@H]1N2C(=O)CC1CC1 | / | / | / | / | 2.4
SMILES | HSF1 activator | HSF1 inhib | MITF TRPM1 HTS | Wnt act | esBAF inh
COc1cccc(N=Nc2c(O)[nH]c(=S)[nH]c2=O)c1 | 103.3* | 52.9 | -23.1 | 17.8 | 0.6
COc1ccc(CCNCc2ccc(Br)cc2)cc1OC | 51.2* | 22.4 | 5.9 | 1.3 | -6.9
Cc1ccccc1S(=O)(=O)N1[C@@H]2Cn3c(ccc(-c4cccnc4)c3=O)[C@H]1[C@@H](C(=O)O)[C@@H]2CO | / | / | / | / | -3.5
CC1CN=C(Nc2ccccc2)S1 (configuration not stated) | 52.4* | 7.5 | 8.4 | / | -5.0
CN1C(=O)C(=Cc2ccc(N3CCCCCC3)o2)C(=O)N(C)C1=S | / | / | / | -2.1 | 40.8*
Cc1nn(CC(C)C)c(Cl)c1C(=O)NC1CCC(C)CC1 (configuration not stated) | 21.6 | 15.4 | 95.6* | 29.0 | 66.2*
Cc1ccc(-c2nn(Cc3ccccc3)cc2C=O)cc1C | 69.7* | 44.6 | -5.2 | 8.5 | 87.7*
O=C(O)[C@@H]1[C@@H](CO)[C@@H]2Cn3c(ccc(-c4ccc(F)cc4)c3=O)[C@H]1N2CC1CCCCC1 | / | / | / | / | -4.3
COC(=O)[C@@H]1[C@@H](CO)[C@@H]2Cn3c(ccc(-c4ccncc4)c3=O)[C@H]1N2CCc1ccccc1 | / | / | / | / | -0.4
CCC(=O)N1[C@@H]2c3ccc(-c4ccc(F)cc4)c(=O)n3C[C@H]1[C@H](CO)[C@H]2C(=O)OC | / | / | / | / | 1.9
O=[N+]([O-])c1ccccc1CNCCc1ccc(F)cc1 | 25.2 | 17.4 | 21.1 | / | 40.9*
COC(=O)C1=C(c2ccc3ccccc3c2)C[C@@H]2CC[C@H]1N2C | / | / | -2.2 | -4.3 | 0.0
O=c1[nH]c(=S)[nH]c(O)c1N=Nc1ccc2c(c1)OCO2 | -8.3 | -4.2 | 5.9 | 7.1 | /
COc1ccc2ccc(O)c(CN3CC=C(c4ccccc4)CC3)c2c1 | 200.7* | 163.8 | -10.2 | -2.4 | /
CC(=O)OC1(c2ccccc2)CCN(C)C2CCCCC21 (configuration not stated) | -62.2 | -52.2* | 5.3 | / | -1.0
COc1ccc(C#Cc2ccc([C@@H]3[C@H]4CN(C(=O)Cc5ccccc5)CCCCN4[C@H]3CO)cc2)cc1 | / | / | / | / | 2.8
Cc1ccc(-c2nn(Cc3ccccc3)cc2C=O)cc1 | 53.3* | 44.4 | 43.6 | 55.2* | /
Cc1ccc(-c2nn(Cc3ccccc3)cc2C(=O)O)cc1 | 4.9 | -6.0 | -0.6 | 0.5 | 5.3
O=c1[nH]c(O)c(N=Nc2ccc3c(c2)OCCO3)c(=O)[nH]1 | -66.9 | -62.4* | -49.4 | -28.8 | /
N#Cc1ccc(-c2ccc([C@H]3[C@@H](CO)N4CCCCN(C(=O)Cc5ccccc5)C[C@H]34)cc2)cc1 | / | / | / | / | 0.1
O=C1NC(=O)N(Cc2ccc(F)cc2)C(=O)/C1=C\C=C\c1ccco1 | 81.9* | 42.6 | -93.0 | -1.9 | /
c1ccc(CN2CCc3nc4ccccc4cc3C2)cc1 | 17.3 | 11.7 | / | 18.6 | 52.5*
OC1/C(=C/c2ccccc2F)N2CCC1CC2 (configuration not stated) | -11.5 | -7.6 | 13.0 | 2.7 | /
C=CCn1c(O)c(C(C)=Nc2ccc3c(c2)CCC3)c(=O)[nH]c1=O | 21.0 | -3.1 | / | -0.7 | /
O=C(Cc1cccnc1)N1CCCCN2[C@H](C1)[C@H](c1ccc(C#CC3(O)CCCC3)cc1)[C@@H]2CO | / | / | / | / | -2.4
COC(=O)[C@H]1[C@H](CO)[C@H]2Cn3c(ccc(C4=CCCCC4)c3=O)[C@@H]1N2CC1CCCC1 | / | / | / | / | -0.4
Cc1ccc(Cn2cc(C=O)c3ccccc32)cc1 | 6.9 | 2.4 | -4.2 | 2.5 | -4.2
O=C1NC(=O)N(c2ccccc2)C(=O)/C1=C\c1ccc([N+](=O)[O-])s1 | 8.7 | -7.7 | / | -1.4 | /
